Inconclusive results are not listed. Calls of active or inactive are those of the source. Unless noted, calls follow the shape of the dose curve; as a rule, active = well fitted curve in the direction sought with a large enough effect; inconclusive = small, poorly fitted or top-dose-only effect, or another doubt; inactive = no such curve, though single readings can be large; an effect the other way counts as inactive or inconclusive.
Columns and labels:
[1] = biological target: Lysosomal acid glucosylceramidase (Homo sapiens) (UniProt P04062); test: Glucocerebrosidase-p2 (AID 348; in the data active = potency below about 10 µM; also: potency is read from the fitted curve at half-maximal effect); conditions: purified GBA, blue fluorogenic substrate, 40 min
Outline: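 Normal human glucocerebrosidase (0.2 nM) with blue fluorogenic substrate (80 uM final) in citrate/phosphate pH 5.9 with 10mM sodium taurocholate, 0.01% tween-20; 40 min RT, NaOH/glycine stop; fluorescence Ex 365/Em 440; AC50 from a titration from 0.6 nM upwards.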

[2] = AP1 Signaling Pathway (AID 357; active = well fitted curve in either direction with a large enough effect, not every such curve was filed as active;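 also: ME-180 reporter cells stimulated with EGF at its EC50 level; % is scaled to controls: 0 for no effect and ±100 for the full control effect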); conditions: ME-180 AP-1-bla reporter, EGF-induced, beta-lactamase ratio, 5 h; at 7.69 µM (top of the series) unless noted
Outline: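 Modulation of EGF-driven AP-1 transcription was assessed with a beta-lactamase reporter in ME-180 cells. Compound and EC50 EGF were co-incubated 5 hours at 37 °C before 2.5-hour CCF4 loading at room temperature and dual-emission reading.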

[3] = biological target: Cytochrome P450 1A2 (Homo sapiens) (UniProt P05177); test: p450-cyp1a2 (AID 410; calls by dose curve; also: potency is read from the fitted curve at half-maximal effect); conditions: recombinant CYP1A2, luciferin-ME demethylation, luminescence; series mostly up to 57 µM
Outline: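 Luminescent demethylation readout: Luciferin-ME (100uM, equal to Km) turned over by 20nM CYP1A2 for 60 min at room temperature after NADPH regeneration addition, following 10 min compound preincubation. Normalization used 57 uM furafylline as full inhibition.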

[4] = NFAT Signaling Pathway (AID 444; active = well fitted curve in either direction with a large enough effect, not every such curve was filed as active;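 also: carbachol stimulus at about its EC50 of 1 µM final; % is scaled to controls: 0 for no effect and ±100 for the full control effect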); conditions: Jurkat NFAT-bla M1, carbachol, beta-lactamase ratio, 5 h; at 7.69 µM (top of the series) unless noted
Outline: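 Read-out: CCF4 FRET ratio (460 nm/530 nm) after 1 h RT dye loading, used for %activity and AC50 from titration series. Cells: Jurkat NFAT-β-lactamase/M1 line, treated with compound plus 1 uM carbachol for 5 h, 37 °C.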

[5] = Stat Signaling Pathway (AID 446; active = well fitted curve in either direction with a large enough effect, not every such curve was filed as active;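 also: ME-180 cervical cancer cells given 40 pM IL-6 alongside compound; SIE-controlled beta-lactamase reporter measured as 460/530 nm FRET emission ratio; % is scaled to controls: 0 for no effect and ±100 for the full control effect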); conditions: ME-180 SIE beta-lactamase reporter, IL-6 stimulated, 5 h; at 7.69 µM (top of the series) unless noted
Outline: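 Normalization used AC90 stimulation (300 pM IL-6) and AC90 inhibition (125 nM pan-JAK inhibitor at 40 pM IL-6). The underlying signal is SIE-driven beta-lactamase in ME-180 cells after 5 h IL-6 exposure with compound.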

[6] = biological target: Glucocorticoid receptor (Homo sapiens) (UniProt P04150); test: GR-GFP Redistribution (AID 450;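 active = compounds whose dose series gives a full or clear partial fitted curve of increased nuclear translocation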; also: potency is read from the fitted curve at half-maximal effect); conditions: U2OS GR-GFP nuclear translocation, laser cytometry, 2 h
[7] = biological target: Cytochrome P450 3A4 (Homo sapiens) (UniProt P08684); test: qHTS Assay for Inhibitors and Substrates of Cytochrome P450 3A4 (AID 884); conditions: recombinant CYP3A4, Luciferin-PPXE luminescence; series mostly up to 57.1 µM; also: potency is read from the fitted curve at half-maximal effect; nearly all actives have a fitted effect of over 50% in size
Outline: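 Luminescent readout of luciferin produced by CYP3A4 (20 nM) dealkylation of Luciferin-PPXE, 25 uM (its KM). NADPH-driven reaction ran 60 min at RT after 10 min compound preincubation; data scaled to 57 uM ketoconazole as 100% inhibition.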

[8] = biological target: Cytochrome P450 3A4 (Homo sapiens) (UniProt P08684); test: qHTS Assay for Activators of Cytochrome P450 3A4 (AID 885); conditions: recombinant CYP3A4, Luciferin-PPXE luminescence, 60 min; series mostly up to 57.1 µM; also: nearly all actives have a fitted effect of over 65% in size
Outline: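 Human CYP3A4 dealkylates Luciferin-PPXE to luciferin, which luciferase detection converts to light. Substrate was at its KM (25uM), buffer 200mM KPO4, reaction 60 min at RT.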

[9] = biological target: Cytochrome P450 2C19 (Homo sapiens) (UniProt P33261); test: qHTS Assay for Inhibitors and Substrates of Cytochrome P450 2C19 (AID 899); conditions: recombinant CYP2C19, luciferin-H EGE luminescence; series mostly up to 57.1 µM; also: potency is read from the fitted curve at half-maximal effect; nearly all actives have a fitted effect of over 60% in size
Outline: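 5nM enzyme + 10uM Luciferin-H EGE (=KM), 50mM KPO4; cpd pin-transferred, 10 min 37C; NADPH regen, 60 min 37C; stopped w/ luciferin detection reagent, 20 min; luminescence. Normalized to 57uM ketoconazole (AC100).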

[10] = qHTS Assay for Lipid Storage Modulators (AID 1519; calls by dose curve); conditions: Drosophila S3 cells, BODIPY lipid droplet/cell ratio, laser cytometry, cells loaded with oleic acid; for activity change, negative = inhibition: at 57.5 µM (top of the series)
Outline: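 Cells seeded at 5,000 per well were treated with compounds over a concentration series and loaded with oleic acid (400 uM, as added). Lipid droplet fluorescence (488 nm excitation, 500-530 nm channel) was read by laser-scanning cytometry and normalized to 20 uM Triacsin C.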

[11] = biological target: Dual specificity protein kinase CLK4 (Homo sapiens) (UniProt Q9HAZ1); test: qHTS Assay for Inhibitors of CDC-like Kinase 4 (Kinase-Glo Assay) (AID 1770); conditions: recombinant Clk4, Kinase-Glo ATP depletion luminescence; series mostly up to 66.7 µM; also: % is scaled to controls: 0 for no effect and ±100 for the full control effect; nearly all actives have a fitted effect of over 65% in size
Outline: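 25 nM Clk4 with 100 uM RS repeat peptide and 1 uM ATP (final) in Tris pH7.5, 10 mM MgCl2, 4.5 h at room temperature. Remaining ATP measured by Kinase-Glo luciferase luminescence.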

[12] = biological target: Dual specificity protein kinase CLK4 (Homo sapiens) (UniProt Q9HAZ1); test: qHTS Assay for Inhibitors of CDC-like Kinase 4 (ADP-Glo Assay) (AID 1771); conditions: recombinant CLK4, ADP-Glo luminescence; series mostly up to 80 µM; also: % is scaled to controls: 0 for no effect and ±100 for the full control effect; nearly all actives have a fitted effect of over 70% in size
Outline: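 ADP production was read by ADP-Glo luminescence after residual ATP depletion, following 1 h room-temperature reaction of 25 nM Clk4, 1 uM ATP and 100 uM RS peptide with MgCl2, EGTA, DTT and Triton X-100.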

[13] = biological target: Dual specificity protein kinase CLK4 (Homo sapiens) (UniProt Q9HAZ1); test: qHTS Assay for Inhibitors of CDC-like Kinase 4 (ADP-FP Assay) (AID 1795); conditions: Transcreener ADP fluorescence polarization; series mostly up to 50 µM;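 also: recombinant human CLK4 phosphorylating RS repeat peptide at 1 µM ATP; % is scaled to controls: 0 for no effect and ±100 for the full control effect; nearly all actives have a fitted effect of over 60% in size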
Outline: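 Recombinant Clk4 (6.25 nM) phosphorylated 100 uM RS repeat peptide with 1 uM ATP in 25 mM Tris pH 7.5, 10 mM MgCl2, 0.5 mM EGTA, 2.5 mM DTT, 0.01% Triton X-100 for 1 h. ADP was detected by Transcreener ADP2 competitive fluorescence polarization after 30 min at room temperature.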

[14] = biological target: Ubiquitin carboxyl-terminal hydrolase 1 (Homo sapiens) (UniProt O94782); test: Inhibitors of USP1/UAF1: Pilot qHTS (AID 504865); conditions: purified USP1/UAF1, Ub-rhodamine cleavage fluorescence; series mostly up to 54.9 µM;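 also: rhodamine fluorescence freed from ubiquitin-rhodamine substrate followed over time; top concentration of the series differs between compounds; % is scaled to controls: 0 for no effect and ±100 for the full control effect; nearly all actives have a fitted effect of over 35% in size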
Outline: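 USP1/UAF1 complex at 1 nM preincubated 15 min at room temperature with compound, then Ub-Rho substrate added at 150 nM final. Fluorescence (480/540 nm) read kinetically in 50 mM HEPES pH 7.8, 0.5 mM EDTA, 1 mM TCEP, 0.1 mg/ml BSA, 0.01% Tween-20.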

[15] = Primary qHTS for small molecule stabilizers of the endoplasmic reticulum resident proteome: Secreted ER Calcium Modulated Protein (SERCaMP) assay (AID 1508630); conditions: SH-SY5Y GLuc-SERCaMP (Gaussia luciferase released on ER calcium loss) secretion, thapsigargin, luminescence; series mostly up to 38.4 µM; also: % is scaled to controls: 0 for no effect and ±100 for the full control effect
Outline: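 The SH-SY5Y reporter protocol was run at 3 concentrations up to 38.3 uM (primary) or 11 concentrations (follow-up): 16 h compound, 100 nM thapsigargin for 4 h, then extracellular luciferase luminescence.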

[16] = biological target: Glucocorticoid receptor (Homo sapiens) (UniProt P04150); test: GR-EFC Redistribution (AID 451; calls by dose curve; also: potency is read from the fitted curve at half-maximal effect); conditions: CHO-K1 GR-EFC translocation, beta-gal luminescence, 2 h
Outline: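 Translocation of GR-ED fusion to nuclear EA restores b-gal, read by luminescence after 1 h room-temperature detection. Engineered CHO-K1 biosensor cells, 1,000/well, exposed 2 h at 37 C to titrations up to 46 uM final.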

[17] = biological target: Mitogen-activated protein kinase 10 (Mus musculus) (UniProt Q61831); test: JNK3 AlphaScreen Assay (AID 530; active = well fitted curve in either direction with a large enough effect, not every such curve was filed as active); conditions: JNK3 lysate, c-Jun phosphorylation; series mostly up to 57.1 µM
Outline: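 qHTS titrations with 15 min compound pre-incubation before adding ATP (10 uM final). Read-out: AlphaScreen of Ser73-phosphorylated biotin-GST-cJun using HepG2 lysate JNK3 activated by IL-1β and TNFα.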

[18] = qHTS Assay for Identification of Small Molecule Agonists for Hypoxia Response Element Signaling Pathway (AID 914; active = well fitted activation curve with a large enough effect in the signal ratio, with a control signal flat, not every such curve was filed as active; the % refers to the signal ratio; also: potency is read from the fitted curve at half-maximal effect); conditions: ME-180 (cervical carcinoma) HRE-bla reporter, beta-lactamase ratio, CoCl2, 17 h; activation: stronger effect = higher value
Outline: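 A beta-lactamase reporter under hypoxia response element control in ME-180 cells served as the system. Compound titrations plus EC50 CoCl2 ran 17 h at 37 degrees Celsius; AC50 values were fitted from %Activity.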

[19] = biological target: 3',5'-cyclic-AMP phosphodiesterase 4B (Homo sapiens) (UniProt Q07343); test: qHTS Assay for Inhibitors of PDE-IV (AID 607; active = well fitted activation curve with a large enough effect in the main read-out, with a control signal flat, not every such curve was filed as active; also: % of control where 0% means no effect); conditions: HEK293 ACTOne CNG channel cells, membrane potential fluorescence; series mostly up to 22.9 µM
Outline: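 HEK293 ACTOne cells with CNG channel (1000/well), endogenous PDE4; membrane potential dye, compounds up to 22.9 uM final. Fluorescence Ex 535/Em 590; RO 20-1724 (100 uM final) as reference.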

[20] = measured here: cell count channel max response
[21] = measured here: lipid channel max response

Sequence of Glucocorticoid receptor (Homo sapiens) (P04150 whole entry, looked up, the tested form may be a part): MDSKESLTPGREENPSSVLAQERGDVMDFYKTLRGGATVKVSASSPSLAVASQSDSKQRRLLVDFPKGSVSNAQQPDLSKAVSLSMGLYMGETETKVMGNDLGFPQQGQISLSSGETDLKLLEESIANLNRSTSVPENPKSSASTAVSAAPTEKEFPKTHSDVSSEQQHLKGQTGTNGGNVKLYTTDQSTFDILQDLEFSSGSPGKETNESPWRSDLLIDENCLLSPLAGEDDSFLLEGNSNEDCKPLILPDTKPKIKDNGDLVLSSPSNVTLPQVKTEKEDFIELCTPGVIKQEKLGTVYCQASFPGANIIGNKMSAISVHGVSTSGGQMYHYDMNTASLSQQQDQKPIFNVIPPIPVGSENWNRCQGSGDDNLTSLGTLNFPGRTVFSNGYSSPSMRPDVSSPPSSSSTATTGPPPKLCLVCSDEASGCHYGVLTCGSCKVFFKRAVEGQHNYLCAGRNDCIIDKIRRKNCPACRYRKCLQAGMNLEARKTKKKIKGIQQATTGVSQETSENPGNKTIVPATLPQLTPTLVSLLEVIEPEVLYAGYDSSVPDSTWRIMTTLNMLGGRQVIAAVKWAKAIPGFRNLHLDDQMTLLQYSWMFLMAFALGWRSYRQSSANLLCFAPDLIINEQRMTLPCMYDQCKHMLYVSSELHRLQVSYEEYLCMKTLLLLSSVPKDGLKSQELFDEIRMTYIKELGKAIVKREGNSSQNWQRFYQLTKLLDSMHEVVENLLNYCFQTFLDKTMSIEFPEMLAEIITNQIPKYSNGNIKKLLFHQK
Sequence of Cytochrome P450 1A2 (Homo sapiens) (P05177 whole entry, looked up): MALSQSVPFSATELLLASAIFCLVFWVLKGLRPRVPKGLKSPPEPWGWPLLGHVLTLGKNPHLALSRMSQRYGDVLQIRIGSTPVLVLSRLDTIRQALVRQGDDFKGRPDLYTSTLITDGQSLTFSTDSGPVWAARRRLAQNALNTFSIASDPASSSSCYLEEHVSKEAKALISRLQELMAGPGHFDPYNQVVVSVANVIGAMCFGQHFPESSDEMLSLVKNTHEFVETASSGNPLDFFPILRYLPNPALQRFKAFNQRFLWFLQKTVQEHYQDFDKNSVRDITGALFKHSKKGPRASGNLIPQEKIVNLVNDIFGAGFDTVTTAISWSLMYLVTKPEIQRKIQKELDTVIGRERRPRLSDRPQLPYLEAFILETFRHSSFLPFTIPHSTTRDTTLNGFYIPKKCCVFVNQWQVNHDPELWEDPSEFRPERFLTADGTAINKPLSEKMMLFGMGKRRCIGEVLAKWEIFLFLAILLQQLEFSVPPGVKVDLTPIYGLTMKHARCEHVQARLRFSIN
Sequence of Ubiquitin carboxyl-terminal hydrolase 1 (Homo sapiens) (O94782 whole entry, looked up): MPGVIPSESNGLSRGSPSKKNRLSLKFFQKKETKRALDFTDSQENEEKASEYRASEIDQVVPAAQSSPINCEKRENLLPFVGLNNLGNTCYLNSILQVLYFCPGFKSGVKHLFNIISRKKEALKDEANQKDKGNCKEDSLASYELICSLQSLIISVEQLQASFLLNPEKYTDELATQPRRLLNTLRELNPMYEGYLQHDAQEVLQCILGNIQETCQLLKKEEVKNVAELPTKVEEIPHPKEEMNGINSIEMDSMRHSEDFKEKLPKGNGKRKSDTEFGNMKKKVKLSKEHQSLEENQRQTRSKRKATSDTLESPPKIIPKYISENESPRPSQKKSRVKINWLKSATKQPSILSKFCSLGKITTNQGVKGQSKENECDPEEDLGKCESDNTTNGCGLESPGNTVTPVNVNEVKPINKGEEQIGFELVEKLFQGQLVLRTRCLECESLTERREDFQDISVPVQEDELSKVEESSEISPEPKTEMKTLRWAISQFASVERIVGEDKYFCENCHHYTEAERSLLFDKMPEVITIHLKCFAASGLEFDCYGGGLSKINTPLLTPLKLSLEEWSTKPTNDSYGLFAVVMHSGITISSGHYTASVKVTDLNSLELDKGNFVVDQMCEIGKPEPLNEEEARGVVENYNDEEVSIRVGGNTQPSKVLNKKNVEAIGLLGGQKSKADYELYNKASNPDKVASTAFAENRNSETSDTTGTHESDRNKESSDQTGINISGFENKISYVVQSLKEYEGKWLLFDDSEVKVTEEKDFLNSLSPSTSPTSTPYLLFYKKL
Sequence of Lysosomal acid glucosylceramidase (Homo sapiens) (P04062 whole entry, looked up): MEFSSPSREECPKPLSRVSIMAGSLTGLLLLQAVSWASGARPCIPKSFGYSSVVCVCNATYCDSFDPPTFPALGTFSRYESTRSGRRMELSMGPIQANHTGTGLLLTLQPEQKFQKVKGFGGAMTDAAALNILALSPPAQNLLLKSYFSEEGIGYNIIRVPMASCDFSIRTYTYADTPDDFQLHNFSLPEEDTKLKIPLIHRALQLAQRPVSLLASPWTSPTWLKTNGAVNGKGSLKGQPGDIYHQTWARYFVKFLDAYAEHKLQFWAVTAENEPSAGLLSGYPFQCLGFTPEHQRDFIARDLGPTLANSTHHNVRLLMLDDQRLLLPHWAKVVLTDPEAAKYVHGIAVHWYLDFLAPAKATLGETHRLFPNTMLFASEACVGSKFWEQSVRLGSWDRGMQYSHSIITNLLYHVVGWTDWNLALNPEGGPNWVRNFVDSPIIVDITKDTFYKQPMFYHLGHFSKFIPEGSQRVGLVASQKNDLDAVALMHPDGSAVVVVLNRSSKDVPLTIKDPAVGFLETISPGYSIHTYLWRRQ
Sequence of Dual specificity protein kinase CLK4 (Homo sapiens) (Q9HAZ1 whole entry, looked up): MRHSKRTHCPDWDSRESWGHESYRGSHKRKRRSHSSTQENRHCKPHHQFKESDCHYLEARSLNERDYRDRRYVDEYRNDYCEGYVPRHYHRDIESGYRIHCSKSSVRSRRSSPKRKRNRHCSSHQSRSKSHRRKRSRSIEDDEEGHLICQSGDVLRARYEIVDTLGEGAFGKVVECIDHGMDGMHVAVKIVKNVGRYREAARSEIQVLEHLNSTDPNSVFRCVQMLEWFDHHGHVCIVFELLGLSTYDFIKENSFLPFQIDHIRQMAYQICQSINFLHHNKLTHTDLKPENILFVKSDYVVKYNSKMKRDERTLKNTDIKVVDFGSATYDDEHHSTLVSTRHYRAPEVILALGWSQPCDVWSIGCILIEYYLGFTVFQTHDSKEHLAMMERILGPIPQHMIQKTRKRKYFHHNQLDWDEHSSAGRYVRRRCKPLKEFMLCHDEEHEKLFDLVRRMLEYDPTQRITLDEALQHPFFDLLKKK
Sequence of Cytochrome P450 3A4 (Homo sapiens) (P08684 whole entry, looked up): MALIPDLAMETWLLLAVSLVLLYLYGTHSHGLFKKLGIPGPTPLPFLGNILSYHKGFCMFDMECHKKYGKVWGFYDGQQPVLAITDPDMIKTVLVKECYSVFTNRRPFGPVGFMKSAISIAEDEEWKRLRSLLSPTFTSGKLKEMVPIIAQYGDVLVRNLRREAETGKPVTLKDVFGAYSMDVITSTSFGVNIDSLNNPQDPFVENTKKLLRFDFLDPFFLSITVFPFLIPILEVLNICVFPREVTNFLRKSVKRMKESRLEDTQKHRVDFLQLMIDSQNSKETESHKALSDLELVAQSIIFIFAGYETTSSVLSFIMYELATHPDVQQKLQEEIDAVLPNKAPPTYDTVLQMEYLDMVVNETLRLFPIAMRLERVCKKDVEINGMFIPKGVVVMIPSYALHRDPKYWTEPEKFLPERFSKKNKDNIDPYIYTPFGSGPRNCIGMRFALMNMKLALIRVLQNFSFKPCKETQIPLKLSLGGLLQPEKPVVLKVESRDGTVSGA
Sequence of 3',5'-cyclic-AMP phosphodiesterase 4B (Homo sapiens) (Q07343 whole entry, looked up): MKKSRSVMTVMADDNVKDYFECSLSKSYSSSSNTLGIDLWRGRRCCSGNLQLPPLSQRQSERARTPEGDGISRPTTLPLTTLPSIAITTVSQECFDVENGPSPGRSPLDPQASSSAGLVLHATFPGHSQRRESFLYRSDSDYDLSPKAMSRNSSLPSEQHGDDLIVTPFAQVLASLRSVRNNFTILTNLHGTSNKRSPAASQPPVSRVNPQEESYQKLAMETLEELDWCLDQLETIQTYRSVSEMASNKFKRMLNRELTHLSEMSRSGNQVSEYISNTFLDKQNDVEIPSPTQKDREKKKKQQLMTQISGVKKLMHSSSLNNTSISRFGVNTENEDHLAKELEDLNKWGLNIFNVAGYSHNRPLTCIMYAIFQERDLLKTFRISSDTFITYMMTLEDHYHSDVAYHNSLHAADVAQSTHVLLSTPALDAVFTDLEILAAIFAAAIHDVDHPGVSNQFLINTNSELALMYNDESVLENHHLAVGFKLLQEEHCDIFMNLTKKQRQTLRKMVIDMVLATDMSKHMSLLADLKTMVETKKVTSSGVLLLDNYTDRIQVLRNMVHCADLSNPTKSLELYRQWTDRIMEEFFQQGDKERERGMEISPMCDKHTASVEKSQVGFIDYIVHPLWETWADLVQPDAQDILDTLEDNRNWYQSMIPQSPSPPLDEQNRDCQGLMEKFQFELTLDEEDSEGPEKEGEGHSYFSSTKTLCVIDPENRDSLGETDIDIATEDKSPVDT
Sequence of Cytochrome P450 2C19 (Homo sapiens) (P33261 whole entry, looked up): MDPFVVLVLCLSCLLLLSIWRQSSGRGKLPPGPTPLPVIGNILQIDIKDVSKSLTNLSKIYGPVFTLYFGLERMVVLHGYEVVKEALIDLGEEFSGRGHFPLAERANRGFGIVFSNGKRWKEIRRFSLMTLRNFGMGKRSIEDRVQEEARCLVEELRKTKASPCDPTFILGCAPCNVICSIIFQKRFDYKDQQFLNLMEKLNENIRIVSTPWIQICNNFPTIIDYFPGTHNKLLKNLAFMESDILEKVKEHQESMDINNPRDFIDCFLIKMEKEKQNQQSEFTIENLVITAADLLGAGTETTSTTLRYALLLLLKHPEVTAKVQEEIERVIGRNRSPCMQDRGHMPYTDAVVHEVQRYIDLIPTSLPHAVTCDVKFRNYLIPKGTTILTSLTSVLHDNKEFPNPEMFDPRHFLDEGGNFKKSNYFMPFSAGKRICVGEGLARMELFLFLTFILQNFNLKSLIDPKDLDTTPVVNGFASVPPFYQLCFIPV

Question: For `O=c1c(CCc2ccccc2)nc2cncnc2n1Cc1ccc(F)cc1`, which Potency [1] is on record?
Answer: > 11.4 µM (inactive)

Question: And the activity change, negative = inhibition [2]?
Answer: -7.12% (inactive)

Question: What about the Potency [3] of the same compound?
Answer: 10 µM (active)

Question: And the activity change, negative = inhibition [4]?
Answer: -3.47% (inactive)

Question: What about the activity, negative = inhibition [5] of the same compound?
Answer: -6.1% (inactive)

Question: What about the Potency [6] of the same compound?
Answer: > 9.22 µM (inactive)

Question: What about the Potency [7] of the same compound?
Answer: 3.16 µM (active)

Question: What about the Potency [8] of the same compound?
Answer: inactive

Question: And the Potency [9]?
Answer: 6.31 µM (active)

Question: And the activity change, negative = inhibition [10]?
Answer: 5.86% (inactive)

Question: And the max response [10, 20]?
Answer: 18.7%

Question: What about the max response [10, 21] of the same compound?
Answer: 23.1%

Question: What about the Potency [11] of the same compound?
Answer: inactive

Question: What about the Potency [12] of the same compound?
Answer: inactive

Question: And the Potency [13]?
Answer: inactive

Question: And the Potency [14]?
Answer: inactive

Question: What about the Potency [15] of the same compound?
Answer: inactive

Question: Which Potency [1] does the source give for `CN(C)c1ncc2nc(-c3ccccc3)c(=O)n(-c3ccccc3)c2n1` here?
Answer: > 11.4 µM (inactive)

Question: What about the activity change, negative = inhibition [2] of the same compound?
Answer: 15.6% (inactive)

Question: And the Potency [3]?
Answer: 0.398 µM (active)

Question: What about the activity change, negative = inhibition [4] of the same compound?
Answer: 23.9% (inactive)

Question: And the Potency [6]?
Answer: > 9.22 µM (inactive)

Question: And the Potency [16]?
Answer: > 46 µM (inactive)

Question: And the outcome [17]?
Answer: inactive

Question: And the Potency [18]?
Answer: 0.631 µM (active)

Question: What about the activity change, negative = inhibition [10] of the same compound?
Answer: -3.18% (inactive)

Question: And the max response [10, 20]?
Answer: 22.5%

Question: What about the max response [10, 21] of the same compound?
Answer: 15.8%

Question: And the Potency [11]?
Answer: inactive

Question: What about the Potency [12] of the same compound?
Answer: inactive

Question: And the Potency [13]?
Answer: inactive

Question: What about the Potency [14] of the same compound?
Answer: inactive

Question: What about the Potency [15] of the same compound?
Answer: inactive

Question: With `COc1ncc2nc(-c3cc(F)cc(F)c3)c(=O)n(C)c2n1` as the compound, how does the Potency [1] read?
Answer: > 11.4 µM (inactive)

Question: What about the activity change, negative = inhibition [2] of the same compound?
Answer: -19.2% (inactive)

Question: What about the Potency [3] of the same compound?
Answer: 2 µM (active)

Question: And the activity, negative = inhibition [5]?
Answer: -3.71% (inactive)

Question: And the Potency [6]?
Answer: > 9.22 µM (inactive)

Question: What about the Potency [16] of the same compound?
Answer: > 46 µM (inactive)

Question: What about the outcome [17] of the same compound?
Answer: inactive

Question: What about the Potency [19] of the same compound?
Answer: inactive

Question: What about the activity change, negative = inhibition [10] of the same compound?
Answer: 5.28% (inactive)

Question: What about the max response [10, 20] of the same compound?
Answer: 24.3%

Question: What about the max response [10, 21] of the same compound?
Answer: 28.7%

Question: And the Potency [11]?
Answer: inactive

Question: And the Potency [12]?
Answer: inactive

Question: What about the Potency [13] of the same compound?
Answer: inactive

Question: What about the Potency [14] of the same compound?
Answer: inactive

Question: What about the Potency [15] of the same compound?
Answer: inactive

— PubChem BioAssay (NCATS)
